Experimental data as given in PubChem BioAssay (EPA / NIEHS).
The source made the active and inactive calls. The calls were made as follows: active = hit-call score of the fitted dose curve at least 0.9, where 1 is the maximum; inactive = score below 0.9.

Read-out: urokinase plasminogen activator (uPA), PLAU (gene 5328)
Experiment: BSK_KF3CT_uPA: BioMAP Diversity Plus: KF3CT Assay for urokinase plasminogen activator (uPA) Biomarker Activity (AID 2283075)
Conditions: primary human keratinocytes with fibroblasts; actives raise or lower the signal
Procedure: BSK_KF3CT is a cell-based, multiplexed-readout assay that uses keratinocytes and foreskin fibroblasts, a human skin primary cell co-culture, with measurements taken at 24 hours after chemical dosing in a 96-well plate.BSK_KF3CTA is an assay component measured in the BSK_KF3CT assay. It measures uPA antibody related to regulation of gene expression using ELISA technology.Data from the assay component BSK_KF3CTA was analyzed into 1 assay endpoint. This assay endpoint, BSK_KF3CTA, was analyzed with bidirectional fitting relative to DMSO as the negative control and baseline of activity. Using a type of binding reporter, gain or loss-of-signal activity can be used to understand changes in the signaling as they relate to the gene PLAU. Furthermore, this assay endpoint can be referred to as a primary readout, because this assay has produced multiple assay endpoints where this one serves a signaling function. To generalize the intended target to other relatable targets, this assay endpoint is annotated to the protease intended target family, where the subfamily is serine protease.
The levels of cell surface (or secreted, indicated by the prefix "s") biomarker endpoints were measured by ELISA. Overt cytotoxicity to cells in confluent adherent cultures (all systems other than the BT system) was assessed by measuring total protein levels using sulforhodamine B (SRB) staining in parallel cultures at the time of biomarker measurements, indicated as SRB endpoints. For proliferation assays for adherent cell types, individual cell types are cultured at sub-confluence and relative cell numbers quantified by SRB staining at time points optimized for each system (48 h: 3C and CASM3C systems; 72 h: BT and HDF3CGF systems; 96 h: SAg system). SRB was performed by staining cells with 0.1% SRB after fixation with 10% TCA and reading wells at 560 nm.Viability and proliferation of PBMC (T cells) was quantified by Alamar Blue reduction for the SAg and BT systems. For PBMC viability (referred to as PBMC Cytotoxicity within the assay endpoint names), cells were plated (75,000/well in a 96-well plate) and then chemical samples added for 1 h before addition of activators, SEB and TSST-1 (20 ng/mL final concentration each). Cells were incubated for 90 h. Then, Alamar Blue (20 uL/well) (Invitrogen, Cat DAL1100) was added for 6 h, and the plates were read with a fluorescence microplate reader at 546/580 nm (excitation/emission). For PBMC proliferation, cells were plated and activated as above but incubated for only 16 h prior to addition of Alamar Blue. Plates were read after 6 h.

SMILES	outcome	AC50
CNC(=O)N(C)c1nnc(C(C)(C)C)s1	inactive	–
COP(=O)(OC)O/C(C)=C/C(=O)N(C)C	inactive	–
CCCN(CC)CC1COC2(CCC(C(C)(C)C)CC2)O1 (stereo not given)	inactive	–
COC(=O)c1c(C(F)F)nc(C(F)(F)F)c(C2=NCCS2)c1CC(C)C	inactive	–
OC(c1ccc(Cl)cc1)(c1ccc(Cl)cc1)C(Cl)(Cl)Cl	–	7.28 µM (active)
CCCCOCN(C(=O)CCl)c1c(CC)cccc1CC	–	31.3 µM (active)
CN=C=S	inactive	–
CCN(CC)c1nc(C)cc(OP(=S)(OC)OC)n1	inactive	–
CC(C)N1C(=O)c2ccccc2NS1(=O)=O	inactive	–
CCN(CC)C(=O)C(C)Oc1cccc2ccccc12 (stereo not given)	inactive	–
CC1(C)CON(Cc2ccccc2Cl)C1=O	inactive	–
COP(=S)(OC)SCn1nnc2ccccc2c1=O	inactive	–
CS(=O)(=O)c1cc(C(F)(F)F)ccc1C(=O)c1cnoc1C1CC1	inactive	–
CCOC(=O)C(C)OC(=O)c1cc(Oc2ccc(C(F)(F)F)cc2Cl)ccc1[N+](=O)[O-] (stereo not given)	inactive	–
CCOc1nc(F)cc2nc(S(=O)(=O)Nc3c(Cl)cccc3Cl)nn12	inactive	–
CCOc1cc(C(C)(C)C)ccc1C1COC(c2c(F)cccc2F)=N1 (stereo not given)	–	27.1 µM (active)
CCCCC(O)(Cn1cncn1)c1ccc(Cl)cc1Cl (stereo not given)	inactive	–
CCNP(=S)(OC)O/C(C)=C/C(=O)OC(C)C (stereo not given)	inactive	–
CC1(C)C(C(=O)OC(C#N)c2cccc(Oc3ccccc3)c2)C1(C)C (stereo not given)	inactive	–
Cc1cc(C)nc(Nc2ccccc2)n1	inactive	–

SMILES	outcome	AC50
COP(=S)(OC)Oc1ccc([N+](=O)[O-])c(C)c1	inactive	–
COc1ccc(-c2ccccc2)cc1NNC(=O)OC(C)C	inactive	–
CC(C)C1(C)N=C(c2ncccc2C(=O)O)NC1=O (stereo not given)	inactive	–
CCC(C)n1c(=O)[nH]c(C)c(Br)c1=O (stereo not given)	inactive	–
Nc1c(Cl)c(F)nc(OCC(=O)O)c1Cl	inactive	–
Cc1cnc(C2=NC(C)(C(C)C)C(=O)N2)c(C(=O)O)c1 (stereo not given)	inactive	–
CCNC(=O)NC(=O)C(C#N)=NOC	inactive	–
CC(C)Oc1cccc(NC(=O)c2ccccc2C(F)(F)F)c1	inactive	–
COCC(C)N(C(=O)CCl)c1c(C)csc1C (stereo not given)	inactive	–
CN/C(=N\[N+](=O)[O-])NCc1cnc(Cl)s1	inactive	–
COCc1cnc(C2=NC(C)(C(C)C)C(=O)N2)c(C(=O)O)c1 (stereo not given)	inactive	–
CS(=O)(=O)c1ccc(C(=O)C2C(=O)CCCC2=O)c([N+](=O)[O-])c1	inactive	–
COc1cc(OC)nc(NC(=O)NS(=O)(=O)c2ncccc2OCC(F)(F)F)n1	inactive	–
Clc1cccc(C(Cl)(Cl)Cl)n1	inactive	–
O=C(Nc1ccccc1-c1ccc(Cl)cc1)c1cccnc1Cl	inactive	–
Nc1c(Cl)c(Cl)nc(C(=O)O)c1Cl	inactive	–
COC(=O)NC(=S)Nc1ccccc1NC(=S)NC(=O)OC	inactive	–
N#Cc1c[nH]cc1-c1cccc2c1OC(F)(F)O2	inactive	–
COC(=O)N(C(=O)N1CO[C@@]2(C(=O)OC)Cc3cc(Cl)ccc3C2=N1)c1ccc(OC(F)(F)F)cc1	inactive	–
Cc1nc(N(C)C)nc(OC(=O)N(C)C)c1C	inactive	–
